The source of these data is article PMC5540273 (PLoS ONE, 2017).

What all share (conditions): concentration: 1 μM, replicates: in singlicate; n = 1
Assay [1] has as its system T1, ERK4.
T1 construct: gene MAPK4

The subject of assay [2] is T2, ERK5.
T2 construct: gene MAPK7

Assay [3] deals with T3, ERK8.
T3 construct: gene MAPK15

Assay [4] concerns ERN1.
Assay [5] deals with T4, FAK.
T4 construct: gene PTK2

Assay [6] relates to FER.
The subject of assay [7] is FES.
Assay [8] has as its system FGFR1.
For assay [9], the system named is FGFR2.
Assay [10] concerns FGFR3.
The test system of assay [11] is FGFR4.
Assay [12] relates to FGR.
For assay [13], the system named is FLT1.
For assay [14], the system named is FLT3-autoinhibited.
Assay [15] concerns FLT3.
Assay [16] deals with FLT4.
Assay [17] has as its system FRK.
The subject of assay [18] is FYN.
Assay [19] has as its system GAK.
For assay [20], the system named is T5, GCN2(Kin.Dom.2,S808G).
T5 construct: gene EIF2AK4

Each structure is given as a SMILES string.
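Also: KINOMEscan kinase panel screen.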

As for `CCCc1ccc(S(=O)(=O)NC2CCN(c3ccnc(Nc4ccc(OC)cc4)n3)C2)cc1` (centres unmarked) [GSK1379737], the “%Inh” value worked out at 17% in assay [1]; 0% in assay [2]; 0% in assay [3]; 0% in [4]; 0% in assay [5]; 12% in [6]. Also, the “%Inh” value in assay [7] was found to be 0%; in assay [8], 0%; in [9], 0%; in assay [10], 0%; in assay [11], 8%; in assay [12], 12%. In addition, the “%Inh” value in assay [13] is 3%; in assay [14], 0%; in assay [15], 26%; in assay [16] it was 9%; in assay [17], 0%; in assay [18], 7%. The “%Inh” value in assay [19] is recorded as 0%; in assay [20], 33%.
Turning to `c1ccc(-c2ccc3c(-c4ccnc(Nc5ccc6c(c5)OCCO6)n4)cnn3n2)cc1` [GW818941], the “%Inh” value in [1] is listed as 0%; in [2], 0%; in assay [3], 92.7%; in assay [4], 0%; in assay [5] it was 6%; in assay [6], 23%. Moreover, the “%Inh” value in assay [7] was 0%; in assay [8], 18%; in [9], 0%; in assay [10], 15%; in assay [11], 10%; in [12], 23%. Further, the “%Inh” value is 31% in assay [13]; 18% in assay [14]; 36% in assay [15]; 36% in assay [16]; 9% in assay [17]; 32% in assay [18]. Further, the “%Inh” value in assay [19] worked out at 28%; in [20], 11%.
As for `Cl.Fc1ccccc1COc1ccc(Nc2ncnc3ccc(-c4nnc(C(F)(F)F)o4)cc23)cc1Cl` [GW424170], the “%Inh” value in [1] was 13%; in assay [2], 0%; in [3], 0%; in assay [4] it was 2%; in [5], 0%; in [6] it was 18%. The “%Inh” value is listed as 0% in assay [7]; 0% in [8]; 0% in assay [9]; 8% in assay [10]; 0% in [11]; 6% in assay [12]. For the same molecule, the “%Inh” value in assay [13] is reported as 18%; in assay [14], 0%; in assay [15], 0%; in assay [16], 3%; in [17] it was 0%; in assay [18], 0%. The “%Inh” value in assay [19] and in [20] was 0% each time.
Take `Cn1ccc2ncnc(Nc3ccc(Oc4cccc(Cl)c4)c(Cl)c3)c21`: the “%Inh” value worked out at 25% in [1]; 22% in assay [2]; 0% in assay [3]; 48% in [4]; 0% in assay [5]; 0% in assay [6]. For the same molecule, the “%Inh” value in assay [7] came out at 8%; in assay [8], 1%; in assay [9], 6%; in assay [10], 1%; in assay [11], 0%; in [12], 0%. For the same molecule, the “%Inh” value in assay [13] was 0%; in assay [14] it was 17%; in assay [15], 0%; in [16] it was 18%; in assay [17] it was 4%; in assay [18], 1%. The “%Inh” value is on record as 0% in [19] and 28% in [20].
With `Fc1ccc(-c2ncn(CCCNCc3ccccc3)c2-c2ccncc2)cc1`, the “%Inh” value is on record as 14% in assay [1]; 0% in assay [2]; 13% in assay [3]; 14% in [4]; 0% in assay [5]; 13% in assay [6]. Besides, the “%Inh” value in [7] is listed as 23%; in [8], 0%; in assay [9], 0%; in assay [10], 0%; in assay [11], 0%; in [12], 17%. Also, the “%Inh” value in assay [13] was found to be 0%; in assay [14] it was 0%; in assay [15] it was 0%; in [16], 22%; in [17] it was 0%; in assay [18], 0%. Further, the “%Inh” value in assay [19] and in [20] was 0% throughout.
Consider `Cc1cccc(-c2nc(Nc3ccc4[nH]nnc4c3)c3ccccc3n2)n1` [GW867587], for which the “%Inh” value in assay [1], in [2], in assay [3], in [4], in assay [5] and in assay [6] was 0% in each case. For the same molecule, the “%Inh” value in assay [7], in [8], in assay [9], in [10], in assay [11] and in assay [12] was 0% each time. The “%Inh” value in assay [13], in assay [14], in [15], in assay [16], in assay [17] and in [18] was 0% in each case. Further, the “%Inh” value in assay [19] and in [20] was 0% each time.
Take `Cl.Cn1ccc(-c2cccc(Nc3ccnc4cc(-c5nccs5)ccc34)c2)n1` [GW525701]: the “%Inh” value worked out at 9% in assay [1]; 0% in assay [2]; 0% in assay [3]; 0% in assay [4]; 0% in assay [5]; 8% in assay [6]. Besides, the “%Inh” value in assay [7] amounted to 22%; in [8] it was 0%; in [9] it was 0%; in assay [10], 11%; in assay [11], 0%; in assay [12], 53%. Further, the “%Inh” value was 0% in assay [13]; 0% in [14]; 0% in [15]; 7% in assay [16]; 0% in [17]; 3% in assay [18]. The results for the “%Inh” value in [19] and in [20] were 19% and 0%, respectively.
Consider `CCc1nc(-c2cccc(C)c2)c(-c2ccnc(NC(=O)c3ccccc3)c2)s1`, for which the “%Inh” value in [1] was found to be 2%; in assay [2], 9%; in [3] it was 0%; in [4], 23%; in assay [5], 0%; in [6], 0%. Moreover, the “%Inh” value is reported as 32% in [7]; 11% in [8]; 0% in assay [9]; 0% in [10]; 0% in [11]; 35% in assay [12]. The “%Inh” value amounted to 0% in assay [13]; 1% in assay [14]; 0% in assay [15]; 8% in assay [16]; 0% in assay [17]; 0% in assay [18]. Also, the “%Inh” value in assay [19] was found to be 33%; in assay [20] it was 0%.
In the case of `Nc1nc(-c2ccc3c(N)n[nH]c3c2)cc(N2CCCCC2)n1` [GSK2228768], the “%Inh” value in assay [1] was 2%; in assay [2] it was 0%; in assay [3], 0%; in assay [4], 7%; in assay [5], 0%; in [6], 10%. For the same molecule, the “%Inh” value in assay [7] is recorded as 0%; in [8], 0%; in [9], 0%; in [10] it was 0%; in assay [11], 0%; in assay [12], 12%. Moreover, the “%Inh” value in [13] was found to be 24%; in assay [14], 0%; in [15] it was 0%; in assay [16], 1%; in [17], 0%; in [18], 18%. Further, the “%Inh” value in assay [19] and in assay [20] was 0% in each case.
For the molecule `CSc1ccc(NC2=C(c3ccccc3Cl)C(=O)NC2=O)cc1` [SB-342411], the “%Inh” value in assay [1] stood at 9%; in assay [2], 0%; in assay [3] it was 0%; in assay [4] it was 9%; in assay [5], 0%; in assay [6], 5%. In addition, the “%Inh” value in assay [7] was determined as 0%; in assay [8], 11%; in assay [9], 4%; in assay [10], 26%; in assay [11], 16%; in assay [12], 14%. Besides, the “%Inh” value in assay [13] is listed as 6%; in [14], 0%; in [15] it was 0%; in assay [16], 1%; in assay [17], 9%; in assay [18] it was 0%. Besides, the “%Inh” value in assay [19] is reported as 14%; in assay [20], 0%.
